Rows were chosen to be rich in hits. Some 12% of all compounds tested hit in one or more screens of this group.
Sm TGR block: blocks Schistosoma mansoni thioredoxin glutathione reductase | Q962Y6 | purified TGR, DTNB reduction, TNB absorbance 405 nm | Potency, µM (top dose mostly 114 µM), usual class: inhibitors | hit rate 3% among 360,000 | AID 485364; note: nearly all actives have a fitted effect of over 60% in size
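First, TGR (20 nM dispensed) and NADPH were mixed with compound. Second, a 15 min room-temperature incubation followed. Third, further NADPH and then DTNB were added to start the reaction. Finally, TNB absorbance was monitored kinetically.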
Pf growth 48h: P. falciparum growth inhibition at 48 hours (one generation) | P. falciparum luciferase growth in erythrocytes, 48 h | Potency, µM (highest dose often 28.7 µM), most hits filed as inhibitors | hit rate 5.9% among 310,000 | AID 504832
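Luciferase-expressing P. falciparum in infected erythrocytes (2% hematocrit, 0.1% parasitemia final) in RPMI 1640/0.5% Albumax were exposed to compound for 48 hours at 37 C, 5% CO2; growth read as luminescence.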
Pf growth 96h: P. falciparum growth inhibition at 96 hour, primary screen for plastid delayed-death inhibitors. P. falciparum luciferase reporter growth, 96 h. Potency, µM (titrated, usually from 28.7 µM), usual class: inhibitors. hit rate 6.9% among 320,000
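Cell-based qHTS: luciferase-tagged P. falciparum in erythrocytes (2% hematocrit, 0.05% parasitemia final) incubated with compounds for 96 hours, 37 C, 5% CO2; luciferase detection reagent then added and luminescence measured.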
AmpC no deterg: blocks E. coli AmpC beta-lactamase in detergent-free assay. P00811. AmpC nitrocefin hydrolysis, absorbance 480 nm, 0.0001% Triton. Potency, µM (top dose mostly 57.1 µM), usual class: inhibitors. hit rate 0.52% among 330,000. AID 485341; note: nearly all actives have a fitted effect of over 20% in size
Target sequence (P00811 whole entry, looked up): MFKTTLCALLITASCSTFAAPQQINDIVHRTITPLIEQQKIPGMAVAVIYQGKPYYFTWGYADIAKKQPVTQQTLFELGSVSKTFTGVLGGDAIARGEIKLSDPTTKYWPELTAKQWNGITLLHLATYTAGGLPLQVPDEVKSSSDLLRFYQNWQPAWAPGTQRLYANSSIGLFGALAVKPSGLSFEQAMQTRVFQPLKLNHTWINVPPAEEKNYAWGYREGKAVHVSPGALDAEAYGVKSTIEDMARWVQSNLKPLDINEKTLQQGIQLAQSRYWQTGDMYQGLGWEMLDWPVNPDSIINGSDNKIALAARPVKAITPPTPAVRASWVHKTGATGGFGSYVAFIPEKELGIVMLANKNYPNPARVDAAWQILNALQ
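AmpC (5.3 nM in the dispensed reagent) in 20 mM phosphate pH 7.0 with 0.01% (detergent screen) or 0.0001% Triton X-100 was preincubated with compounds for 15 min at room temperature. Nitrocefin was then added from an 800 uM solution, and hydrolysis was followed at 480 nm.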
AmpC inh detg: blocks E. coli AmpC beta-lactamase in detergent assay; P00811; hit rate 0.041% among 370,000; AmpC hydrolysis of nitrocefin, absorbance 480 nm, 0.01% Triton; Potency, µM (titrated, usually from 114 µM), usual class: inhibitors; note: nearly all actives have a fitted effect of over 25% in size
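20 mM phosphate pH 7.0 + 0.01% (detergent screen) or 0.0001% Triton X-100; 5.3 nM AmpC reagent; cpd preinc 15 min RT; nitrocefin (800 uM stock) to start; A480 q20 s × 4 min; Activity was normalised to no-enzyme and no-compound control wells.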
SARS PLpro yeast: inhibitors of SARS-CoV papain-like protease in yeast; S. cerevisiae expressing SARS-CoV PLpro, growth rescue; Potency, µM (series often up to 32.9 µM), usual class: activators; AID 485353; hit rate 0.19% among 330,000; calls by dose curve; note: nearly all actives have a fitted effect of over 55% in size
A number is an active result; n = inactive; u = inconclusive; x = no result shown; [ ] = another dose, or the depositor's remark. Unless noted, calls come from the whole dose curve; as a rule, active = well fitted curve in the direction sought with a large enough effect; inconclusive = small, poorly fitted or top-dose-only effect, or another doubt; inactive = no such curve, though single readings can be large; an effect the other way counts as inactive or inconclusive.

SMILES	Sm TGR block	Pf growth 48h	Pf growth 96h	AmpC no deterg	AmpC inh detg	SARS PLpro yeast
Cc1cccc(C)c1NC(=O)CSc1nnc([C@H](C)NC(=O)OC(C)(C)C)o1	n	n	n[5.75 µM]	n	u	n
COc1ccc(C(OCC(O)CNC(C)c2ccccc2)c2ccc(OC)cc2)cc1 (centres undefined)	n	10µM	u	n	n	n
CCOC(=O)C1=C(CN2CCN(c3ccccc3)CC2)NC(=O)NC1c1ccc(C)cc1 (centres undefined)	u	x	x	x	n	x
O=C(c1n[nH]c(=O)c2ccccc12)N1CCN(S(=O)(=O)c2ccccc2Cl)CC1	n	u	5.86µM	n	n	n
CCOC(=O)c1c(NC(=O)c2cc(=O)c3ccc(C)cc3o2)sc(C)c1C	n	x	x	x	n	x
COc1ccc(CCNC(=O)CCc2c(C)nc3c(c(C)nn3-c3ccccc3)c2C)c(OC)c1	n	x	x	x	n	x
COC(=O)C1=C(c2ccccc2OCc2ccccc2)C[C@@H]2CC[C@H]1N2C(=O)NCCOc1ccccc1	n	11.7µM	u	n	n	n
C/C(Cn1nnc([N+](=O)[O-])n1)=N\NC(=O)c1cccc(Cl)c1	n	u	11.7µM	n	n	n
CC(C)n1ncc2c(C(=O)Nc3ccc(S(N)(=O)=O)cc3)cc(C3CC3)nc21	n	u	u	n	n	n
CS(=O)(=O)c1ccc2nc(NC(=O)c3ccccc3)sc2c1	n	n	n	n	u	n
O=C1CSC(=Nc2ccc(O)cc2)N1	n	n[0.00184 µM]	n	n	n	n
C#CCNC(=O)C1=C[C@@H](c2csc3ccccc23)C[C@@H](OCc2ccc(CO)cc2)O1	n	u	5.22µM	n	n	n
COc1ccc(C(OCC(O)CNCCc2ccccc2)c2ccc(OC)cc2)cc1 (centres undefined)	n	9.3µM	4.1µM	n	n	n
CCC1=C(c2ccc(C)cc2)S(=O)(=O)N=C1N1CCC(C(=O)Nc2ccccc2C(=O)OC)CC1	n	x	x	x	n	x
COc1cccc(NC(=O)c2ccc(NCCCN3CCC(C)CC3)c([N+](=O)[O-])c2)c1	n	2.08µM	u	n	n	n
Cn1c(=O)[nH]c(=O)c2c1nc(N1CCCC1)n2CC(O)COc1ccccc1 (centres undefined)	n	x	u	n	u	n
O=C1CC(c2ccco2)CC(O)=C1C=NCC1NCCc2ccccc21 (centres undefined)	u	10µM	n	n	u	n
CSc1nc(C)c(C(=O)C[n+]2ccccc2C)cc1C#N	n	15µM	u	n	n	n
CN(CCCC1CCCC1)C(=O)CC1C(=O)NCCN1Cc1cccc(F)c1F (centres undefined)	28µM	u	u	n	n	n
COCCNC(=O)c1nn(-c2ccc(Cl)cc2)nc1CO	n	x	x	x	n	x
Cc1ccc2oc(=O)c3cc(C(=O)NCCCOC(C)C)sc3c2c1	n	x	x	x	n	x
CCCN(C(=O)c1ccco1)c1nnc(-c2ccncc2)s1	n	n	n	n	n	n
COCCN1C(=O)/C(=C2/C(=O)N(CC(=O)Nc3ccccc3Cl)c3ccccc32)SC1=S	n	u	u	n	u	n
O=C(COC(=O)/C=C/c1ccc(Cl)cc1Cl)Nc1ccc2c(c1)OCCO2	n	n	2.94µM	n	u	n
COc1ccccc1CC(NC(C)=O)C(=O)NC1CCN(C(=O)c2ccc([N+](=O)[O-])cc2)CC1 (centres undefined)	n	n	6.6µM	n	n	n
SMILES	Sm TGR block	Pf growth 48h	Pf growth 96h	AmpC no deterg	AmpC inh detg	SARS PLpro yeast
CCc1cccc(CC)c1NC(=O)c1ccccc1CCc1ccccc1	n	15µM	n	n	u	n
CCc1ccc(CNC(=O)CN2C(=O)c3cccnc3Oc3ccc(C)cc32)cc1	n	x	x	x	n	x
C/C=C\C=C/C(=O)Nc1cccc(C2=NOC3(C2)C[C@@H](C(N)=O)N(C(=O)COc2ccc(Cl)cc2)C3)c1 (some centres undefined)	3.2µM	u	u	n	n	n
O=C(CC(Nc1ccccc1)C(=O)O)c1ccccc1 (centres undefined)	2.2µM	n	x	n	u	n
CSc1ccccc1NC(=O)COc1ccc(S(=O)(=O)N2CCCC2)cc1	n	13.1µM	u	n	n	n
O=C(CN(CCN1CCOCC1)C(=O)Cn1nnc(-c2ccc(F)cc2)n1)NC1CCCCC1	n[11.4 µM]	x	6.57µM	n	n	n
CCCn1c(=O)c2ccccc2n2c(SCC(N)=O)nnc12	n	n	n	n	u	n
Cc1ccccc1OCC(=O)Nc1ccc2c(c1)OCCO2	n	n	n	n	n	n
O=C(Cn1c(=O)oc2cc(S(=O)(=O)NC3CCCC3)ccc21)Nc1ccc(F)c(F)c1	n	x	x	x	n	x
Cc1ccc(OCCOCCn2c(-c3ccc(Cl)cc3)nc3ccccc3c2=O)cc1	n	x	x	x	n	x
CN(CCC1CCOCC1)C(=O)CC1C(=O)NCCN1Cc1c(F)cccc1Cl (centres undefined)	45µM	n	u	n	u	n
COc1ccc(Nc2nc3c(C)cccc3cc2C#N)cc1	n	u	n	n	n	n
C=CCNC(=S)Nc1ccccc1-c1nnc2n1CCCCC2	n	n	n	n	n	n
CN(Cc1cccc(C(F)(F)F)c1)Cc1nc(-c2cnccn2)no1	n	n	7.4µM	n	n	n
COc1ccc(C(=O)NCC2CCCO2)cc1 (centres undefined)	n	n	n	n	n	n
CCCCn1c(N)c(N(CCOC)C(=O)c2cc(-c3ccc(OC)cc3)nc3ccccc23)c(=O)[nH]c1=O	n	9.28µM	u	n	n	x
CCC(=NCc1ccco1)c1c(O)n(-c2ccc(Cl)cc2)c(=O)[nH]c1=O	39.8µM	n	n	n	n	n
N#C/C(=C\c1ccc(OCc2ccccc2)cc1)C(=O)Nc1nc2c(s1)CCN(Cc1ccccc1)C2	n	8.3µM	u	n	n	n
O=[N+]([O-])c1c(NCCCO)cc(Sc2ccc(Cl)cc2)c2nonc12	5.62µM	u	n	n	n	n
CCC1C=CC=CC[C@H](C)[C@@H](O)[C@](C)(O)C(=O)[C@@H](C)[C@H](O)[C@@H](C)C(=O)[C@H](C)[C@@H](O)[C@H](C)C=CC(=O)OC2[C@@H](C)C(CC1)OC1(CC[C@@H](C)C(C[C@H](C)O)O1)[C@@H]2C (some centres undefined)	n	0.131µM	0.117µM	n	u	n
CCSc1ncc(Cl)c(C(=O)Nc2c(C(=O)Nc3ccccc3)oc3ccccc23)n1	n	x	x	x	n	x
CS(=O)(=O)N1CCC(C(=O)Nc2cc(C(F)(F)F)ccc2Cl)CC1	n	n	x	n	n	n
CC1CCN(C(=O)CN2CCSc3ccccc32)CC1	n	x	x	x	n	x
Cc1ccc2cc(C(c3nnnn3Cc3ccccc3)N3CCN(c4ccccc4)CC3)c(=O)[nH]c2c1 (centres undefined)	22µM	5.9µM	n	n	n	n
CN1C[C@@H]2C(c3ccccc3)C3(c4ccc(C#N)cc4)CC2(C3)[C@H]1c1ccccc1 (some centres undefined)	n	10µM	10µM	n	n	n
COc1ccc(OC)c(CCNC(=O)c2ccc(CS(=O)Cc3cccc(Cl)c3)o2)c1 (centres undefined)	n	u	4.1µM	n	n	n
Cc1ccccc1NC(=O)CSc1nc(-c2ccco2)nc2cc(=O)[nH]n12	39.8µM	x	x	x	n	x
